Compound activity (PubChem BioAssay)
EPAC2 agonist – EPAC2 (human) agonism; AID 720711; Potency, µM (doses to about 154 µM), for the others: at the top dose activation, most hits filed as activators; EPAC2 activation, biochemical qHTS; response scale: 100% = 6.5 mM cAMP response; hit rate 0.079% among 360,000; Q8WZA2; also: nearly all actives have a fitted effect of over 50% in size
Target sequence (Q8WZA2 whole entry, looked up): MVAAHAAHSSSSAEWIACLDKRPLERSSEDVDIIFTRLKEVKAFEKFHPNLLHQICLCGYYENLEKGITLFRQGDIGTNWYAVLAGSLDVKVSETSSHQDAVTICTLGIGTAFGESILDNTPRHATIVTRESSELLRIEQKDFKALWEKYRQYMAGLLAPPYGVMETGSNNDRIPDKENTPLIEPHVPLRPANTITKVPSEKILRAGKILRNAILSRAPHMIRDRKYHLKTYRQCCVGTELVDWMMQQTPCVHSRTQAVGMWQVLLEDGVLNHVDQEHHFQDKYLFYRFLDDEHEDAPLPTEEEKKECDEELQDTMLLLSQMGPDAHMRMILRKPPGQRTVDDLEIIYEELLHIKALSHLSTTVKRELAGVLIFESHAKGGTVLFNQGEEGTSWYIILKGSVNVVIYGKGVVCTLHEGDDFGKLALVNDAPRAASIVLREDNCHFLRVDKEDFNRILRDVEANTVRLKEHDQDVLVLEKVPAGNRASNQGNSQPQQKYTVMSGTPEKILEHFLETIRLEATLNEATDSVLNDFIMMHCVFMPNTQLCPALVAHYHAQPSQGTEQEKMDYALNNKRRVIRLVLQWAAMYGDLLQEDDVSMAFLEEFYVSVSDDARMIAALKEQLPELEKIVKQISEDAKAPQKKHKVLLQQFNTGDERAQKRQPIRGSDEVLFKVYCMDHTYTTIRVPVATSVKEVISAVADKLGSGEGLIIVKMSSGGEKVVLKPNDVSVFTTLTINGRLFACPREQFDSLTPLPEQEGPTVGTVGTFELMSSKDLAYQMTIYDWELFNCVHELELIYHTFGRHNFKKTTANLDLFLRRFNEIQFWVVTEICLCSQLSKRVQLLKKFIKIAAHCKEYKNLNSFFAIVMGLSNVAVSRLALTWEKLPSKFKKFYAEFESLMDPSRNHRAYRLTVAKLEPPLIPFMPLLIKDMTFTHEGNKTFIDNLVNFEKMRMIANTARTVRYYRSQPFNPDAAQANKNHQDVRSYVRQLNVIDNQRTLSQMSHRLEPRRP
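Guanine nucleotide exchange by EPAC2 is measured as reduced fluorescence of BODIPY-GDP once it is released from 250 nM Rap1B. Plates are read kinetically for 30 min at room temperature; results are scaled to 6.5 mM cAMP.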
EPAC1 agonist – activates human EPAC1 exchange factor. EPAC1 agonist qHTS, biochemical assay; response scale: 100% = response to 6.5 mM cAMP. hit rate 0.073% among 360,000. Potency, µM (top dose mostly 154 µM), inactives show at the highest dose activation, actives largely listed as activators. O95398. AID 720707; also: nearly all actives have a fitted effect of over 60% in size
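Fluorescent GDP-exchange assay: 100 nM EPAC1 with 250 nM Rap1B preloaded with BODIPY-GDP and 50 uM GDP; compounds tested as concentration series, 5 min at room temperature, then read every 5 min for 30 min (ex 480/em 540 nm); normalized to 6.5 mM cAMP.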
EPAC2 antag – antagonists of human EPAC2 | hit rate 0.18% among 360,000 | Potency, µM (top dose mostly 114 µM), for the others: at the highest dose activity, negative = inhibition, usual class: inhibitors | EPAC2 GEF exchange of Rap1B-BODIPY-GDP, fluorescence | Q8WZA2; also: % is scaled to controls: 0 for no effect and ±100 for the full control effect; nearly all actives have a fitted effect of over 45% in size
EPAC1 antag – antagonists of human EPAC1; O95398; EPAC1 GEF assay, Rap1b-BODIPY-GDP exchange fluorescence; Potency, µM (top dose mostly 115 µM), for the others: top-dose activity change, negative = inhibition, most hits filed as inhibitors; hit rate 0.14% among 360,000;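 also: plate controls were vehicle for no effect and positive control for full effect; nearly all actives have a fitted effect of over 50% in size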
Rango complex inh – inhibitors of Rango-importin beta complex formation; Q14974; Rango CFP/YFP FRET sensor + importin beta, 45 min; Potency, µM (top dose mostly 92.2 µM), for the others: at the highest dose inhibition of complex formation; hit rate 0.031% among 340,000; calls by dose curve;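 also: 0% = DMSO wells and 100% = buffer wells lacking importin beta; nearly all actives have a fitted effect of over 15% in size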
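Inhibition scored from the CFP 486 nm/YFP 530 nm FRET ratio 45 min after adding 0.125 microM importin beta to 50 nM Rango biosensor preincubated 5 min with compound (room temperature, PBS with DTT, Tween-20, BSA). No-importin wells as positive control.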
Rango release inh – inhibition of RanGTP-driven Rango-importin beta dissociation. O95149+P62826. Biochemical FRET Rango-importin beta, RanGTP-induced dissociation. Potency, µM (top dose mostly 46.1 µM), for inactives: top-dose activity change, negative = inhibition. hit rate 0.071% among 340,000; calls by dose curve; also: % of control where 0% means no effect; nearly all actives have a fitted effect of over 45% in size
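FRET read at 45 min, room temperature: inhibitors block the CFP/YFP signal rise when RanGTP (0.6 uM Ran, 2 mM GTP, 0.2 uM RCC1) frees Rango (0.1 uM) from importin beta (0.25 uM). Pre-read after 5 min compound exposure flags interference.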
The depositor's hits bear a star; i = inactive; ? = inconclusive; . = not tested or not shown; [ ] = remark or other dose. Compounds with a hit are over-represented: about 0.43% of the library has one in this group of screens. Unless noted, calls follow the shape of the dose curve; as a rule, active = well fitted curve in the direction sought with a large enough effect; inconclusive = small, poorly fitted or top-dose-only effect, or another doubt; inactive = no such curve, though single readings can be large; an effect the other way counts as inactive or inconclusive. Potency is read from the fitted curve at half-maximal effect.

SMILES	EPAC2 agonist	EPAC1 agonist	EPAC2 antag	EPAC1 antag	Rango complex inh	Rango release inh
COc1cc(C)c(/C=C/C(C)=C/C=C/C(C)=C/C(=O)O)c(C)c1C	-8%	-8%	10µM*	?	-5%	11%
COc1cccc2c1C(=O)c1c(O)c3c(c(O)c1C2=O)C[C@@](O)(C(=O)CO)C[C@@H]3O[C@H]1C[C@H](N)[C@H](O)[C@H](C)O1	6%	?	76%	6%	0%	3%
O=c1ccc2[n+]([O-])c3ccc(O)cc3oc-2c1	2%	9%	1%	-7%	1%	2%
O=C1CCc2cc(NS(=O)(=O)c3ccc([N+](=O)[O-])cc3)cc3c2N1CCC3	0%	-11%	4%	15%	-3%	11%
CCOC(=O)c1cc2n(c1/N=C/N(C)C)-c1ccccc1C2=O	100µM*	100µM*	48%	137%	?	?
O=S(=O)(c1cc(Cl)cc(Cl)c1)N1CCC2CC1c1cc(Cl)ccc12 (stereo not given)	10%	-8%	-7%	-9%	3%	-4%
CCOC(=O)CC1=C(C(=O)OCC)C(c2ccc(OC)c(OC)c2)C(C#N)=C(N)O1 (stereo not given)	8%	11%	21%	10%	?	-10%
COc1ccc(-n2c(=O)c(CCC(=O)N3CCN(c4cccc(OC)c4)CC3)nc3ccccc32)cc1	-4%	-19%	2%	-15%	.	.
O=C1NC(=S)SC1=Cc1ccccc1Br	5%	1%	40µM*	32µM*	0%	12%
O=C1NC(=S)SC1=Cc1ccc(Cl)cc1	0%	-8%	50µM*	?	0%	-9%
CCCCc1c(-c2ccccc2F)ncn1CCc1ccccc1OC	16%	-7%	42µM*	-15%	.	.
COc1cccc2c1C(=O)c1c(O)c3c(c(O)c1C2=O)C[C@@](O)(C(=O)CO)C[C@@H]3OC1CC(N)C(O)C(C)O1 (stereo not given in full)	-6%	?	-5%	17%	11%	9%
N#Cc1ccc(C(=O)NCCCSc2ccccc2)cc1	-3%	-6%	-1%	-10%	-4%	0%
CCOC(=O)C1=C(COC(=O)CCNS(=O)(=O)c2ccc(C)c(C)c2)NC(=O)NC1C (stereo not given)	3%	0%	-11%	-1%	-1%	-5%
CC(C)(C)C1CCc2c(sc3nc(SCC(=O)O)nc(N)c23)C1 (stereo not given)	7%	-11%	?	-19%	-2%	0%
COc1cc(/C=C2\SC(=S)N(CCCCC(=O)O)C2=O)ccc1OS(=O)(=O)c1ccc(C)cc1	1%	8%	-9%	?	4%	-6%
CC(=O)Nc1ccc(S(=O)(=O)NCc2ccc3c(c2)cc(C)n3C)cc1	14%	-8%	9%	-2%	?	23µM*
CCOc1ccc(NC(=O)COc2ccc(C(=O)NCc3cccnc3)cc2OC)cc1	-3%	-1%	-9%	14%	5%	0.37µM*
CCc1nnc(NS(=O)(=O)c2ccc(NCc3cc(Cl)ccc3O)cc2)s1	-4%	-8%	?	?	-1%	-6%
Cc1ccc([C@@H]2CC=C(C(=O)O)[C@H](c3ccc(Br)cc3)N2S(=O)(=O)c2ccc(C)cc2)cc1	-2%	-21%	?	-16%	0%	0%
Cc1ccc(S(=O)(=O)N2[C@@H](c3ccc(C(C)(C)C)cc3)C(C(=O)O)=CC[C@H]2c2cccs2)cc1	-9%	-4%	32µM*	-16%	2%	0%
Cc1ccc(S(=O)(=O)N2[C@@H](c3ccc(Cl)c(Cl)c3)C(C(=O)O)=C[C@H]2CC2CCCC2)cc1	-3%	-15%	?	50µM*	-1%	7%
Nc1c(S(=O)(=O)O)cc(NC(=O)c2ccccc2)c2c1C(=O)c1ccccc1C2=O	0%	-4%	40µM*	?	0%	4%
COc1ccc(/C(O)=C/c2nc3ccccc3n(-c3ccccc3)c2=O)cc1	89µM*	1%	104%[57.1 µM]	25%	?	?
COc1cccc(C2=CC(c3ccc(OC)c(OC)c3)NC(=S)N2)c1 (stereo not given)	12%	5%	1%	-10%	?	7.3µM*
SMILES	EPAC2 agonist	EPAC1 agonist	EPAC2 antag	EPAC1 antag	Rango complex inh	Rango release inh
CCOC(=O)/C(C#N)=C1\CC2CCC1(C)C2(C)C (stereo not given)	14%	5%	-28%	-11%	2%	-4%
Nc1ccc2c(c1)-c1ccccc1S(=O)(=O)N2	0%	2%	4%	8%	?	?
COCCCNc1oc(COc2ccc(Cl)cc2Cl)nc1C#N	17%	3%	-2%	-1%	?	?
Cc1ccc(S(=O)(=O)Oc2ccc(/C=C3/C(=N)N4C(=NC3=O)SN=C4S(C)(=O)=O)cc2)cc1	-1%	-10%	?	-24%	0%	2%
CCc1ccc([C@@H]2CC=C(C(=O)O)[C@H](c3ccc(C(C)(C)C)cc3)N2S(=O)(=O)c2ccc(C)cc2)cc1	-15%	-33%	56µM*	45µM*	-2%	-3%
Oc1ccc(NCc2cccs2)cc1	7%	12%	5%	56µM*	-6%	-7%
COc1ccccc1CCC(=O)OCC(=O)Nc1cc(S(=O)(=O)N2CCOCC2)ccc1C	13%	-4%	2%	1%	-2%	13%
CC1=CC2=C(C=O)C(=O)C(C)(O)C(O)C2=CO1 (stereo not given)	-68%	-64%	50µM*	?	.	.
CC1CCCN(C(=O)COC(=O)C2CCN(S(=O)(=O)c3c(Cl)cccc3Cl)CC2)C1 (stereo not given)	-7%	11%	0%	-2%	6%	12%
CCN(CC)c1nc2ccccc2nc1C(C#N)C(=O)NCCCOC (stereo not given)	7%	-5%	-4%	-5%	?	?
COc1cc(/C=C2\SC(=O)N(CC(=O)Nc3cccc(C)c3)C2=O)cc([N+](=O)[O-])c1O	-15%	7%	50µM*	?	?	-1%
CC(=O)N1C[C@H]2CON(C)[C@H]2C[C@H]1c1cccc(-c2cc(Cl)cc(Cl)c2)c1	13%	-12%	-27%	-15%	.	.
CCN(CC)S(=O)(=O)c1ccc2c(c1)nc(CCC(=O)Nc1ccc3c(c1)OCO3)n2C	3%	-17%	12%	-11%	-1%	-6%
COc1ccccc1/C=C1\SC(=S)N(NS(=O)(=O)c2ccc(C)cc2)C1=O	8%	-4%	?	79µM*	1%	2%
COc1cc(/C=C2\SC(=O)N(c3ccccc3Cl)C2=O)cc([N+](=O)[O-])c1O	-5%	0%	?	79µM*	1%	5%
Clc1ccccc1C(c1ccccc1)(c1ccccc1)n1ccnc1	20%	5%	14µM*	-4%	-2%	3%
Cc1nn(C(=O)c2cccc([N+](=O)[O-])c2)c(C)c1Br	1%	11%	-2%	8%	4%	0%
Cc1ccc(S(=O)(=O)N2[C@@H](c3ccc(Br)cc3)C(C(=O)O)=CC[C@H]2c2ccc(C(C)C)cc2)cc1	5%	3%	?	56µM*	0%	-2%
